Experimental findings from PubChem BioAssay AID2023 (NMMLSC, 2009) are described below.

About 1,100 (0.34%) of roughly 320,000 compounds were called active. This is one part of a sample in which actives are shown more often than they occur. Unmarked numbers belong to inactive results.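 Rule for the calls: active = GFP response vs DMSO above a set limit, about the screen mean plus 3 SD (cut at about 150% in these data); inconclusive = under 70 cell events counted for the yeast strain; inactive = the rest.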

The assay can be described thus: modulators of LAP4-GFP expression in yeast, primary screen, S. cerevisiae, multiplex flow cytometry, MLPCN library (AID 2023). As to conditions: 3 h, at 10 µM, active compounds read high. On the technique in general: Flow cytometry measures light scatter and fluorescence of single cells or particles in a stream.
With `NCCc1c[nH]c2ccc(O)cc12`, the GFP response vs DMSO was 307% [may fluoresce violet] (active).

With `Cc1cccc2c(CCN)c[nH]c12`, the GFP response vs DMSO is 105%. `CNCC[C@H](Oc1ccc(C(F)(F)F)cc1)c1ccccc1`: the GFP response vs DMSO was 106%.

For `O=C(Cc1ccccc1)N1CCN(C2CCCCCC2)CC1`, the GFP response vs DMSO was 95.7%. The value for `COc1ccc(N2C(=O)/C(=C/c3ccco3)C(=O)NC2=S)cc1` was 170% (active); that for `COc1cccc(N2C(=O)NC(=O)/C(=C\c3cn(C)c4ccccc34)C2=O)c1` was 104%. In the case of `O=C1NC(=O)N(CCc2ccc(F)cc2)C(=O)/C1=C/C=C/c1ccccc1`, the GFP response vs DMSO was 111%. `C/C(CCc1c[nH]c2ccccc12)=N\O`: the GFP response vs DMSO is 102%. In the case of `O=C1NC(=O)N(Cc2ccco2)C(=O)/C1=C\c1ccc(-c2ccc(F)cc2)o1` it was 182% (active); in that of `CN(C)C(=O)NC(O)C(Cl)(Cl)Cl` (stereo not given), 108%; in that of `COc1ccc(C2N3CC(C)(C)CN23)cc1` (stereo not given), 95% [median GFP as percent of DMSO wells]. On to `COc1ccc(CN2C(=O)NC(=O)/C(=C\c3ccc(OC)c(OC)c3OC)C2=O)cc1`, for which the GFP response vs DMSO is 109%. As to `CC1CCC(N(C)C2CCN(C)CC2)CC1` (stereo not given), the GFP response vs DMSO is 94.4%. For `O=C1NC(=O)N(Cc2ccco2)C(=O)/C1=C\c1cccn1CCOc1ccccc1`, the GFP response vs DMSO is 111%. The value for `Cc1ccc(S(=O)(=O)N(C)c2ccc(C(=O)NCC3(N(C)C)CCCCC3)cc2)cc1` was 91.7%.
